The panel holds about 83,000 compounds, 20% with a hit somewhere; the sample as a whole holds those more often.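 Results are percent growth after 48 hours of single-concentration exposure. 100 means growth as in untreated cells, lower positive values show inhibition; negative values down to -100 show cell death.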 The source made the active and inactive calls. The calls were made as follows: active = growth percent below 10; inactive = the rest.
Tests used:
Experiment in all cases: NCI-60 one-dose screen, 48 h (100 = growth as untreated, 0 = no growth, -100 = all killed)
Conditions in all cases: 10 µM unless noted
[1] = test system: SR leukemia
[2] = test system: OVCAR-8 ovarian
[3] = test system: OVCAR-5 ovarian
[4] = test system: OVCAR-4 ovarian
[5] = test system: SK-OV-3 ovarian
[6] = test system: IGROV1 ovarian
[7] = test system: OVCAR-3 ovarian
[8] = test system: HS 578T breast
[9] = test system: NCI/ADR-RES ovarian
[10] = test system: T-47D breast
[11] = test system: MDA-MB-435 melanoma
[12] = test system: SW-620 colon
[13] = test system: MCF7 breast
[14] = test system: HCT-116 colon
[15] = test system: HCC-2998 colon
[16] = test system: KM12 colon
[17] = test system: RPMI-8226 leukemia
[18] = test system: BT-549 breast

Measured: growth

C=C1CCC2C3(C)COC(C)(C)OC3CCC2(C)C1C/C=C1/C(=O)OCC1Oc1ccccc1OC (centres undefined)
inactive: [1] 28.9% | [2] 81.1% | [3] 101% | [4] 60.7% | [5] 114% | [6] 76.2% | [7] 31.3% | [8] 113% | [9] 85.6% | [10] 54.3% | [11] 68.6% | [12] 21.4% | [13] 30.2% | [14] 73.3% | [15] 122% | [16] 97.9%

Cc1ccc(S(=O)(=O)NCCCNc2cc(-c3cn(C(C)(C)C)nc3-c3cccc(O)c3)ccn2)cc1
inactive: [1] 40.6% | [2] 71.9% | [3] 78.5% | [4] 56% | [5] 85.7% | [6] 61.7% | [7] 74.6% | [8] 60% | [9] 72.4% | [10] 44.2% | [11] 63.1% | [13] 45.7% | [14] 52.5% | [15] 50.3% | [16] 39.8%

COc1ccc(-c2cc(-c3ccccc3)nc(SCCCC(=O)NO)n2)cc1OC
active: [1] 4.39% | [2] 5.05% | [4] 6.41% | [5] -0.339% | [7] -22.7% | [9] -12.3% | [10] 2.62% | [11] 9.02% | [14] 5.58%
inactive: [3] 11% | [6] 15.6% | [8] 18% | [12] 12.5% | [15] 34.7% | [16] 13.1%

CC(=O)Nc1nc(N)nc(NC(C)=O)c1N=O
inactive: [1] 100% | [17] 118% | [3] 108% | [4] 127% | [5] 103% | [6] 131% | [7] 99.7% | [8] 104% | [9] 97.2% | [10] 110% | [18] 104% | [12] 101% | [13] 108% | [14] 98.6% | [16] 111%

COc1cc(C2C3=C(COC3=O)Nc3cc4c(cc32)CCC4)cc2c1OCO2 (centres undefined)
inactive: [17] 23.2% | [4] 43.5% | [5] 17.4% | [6] 23.2% | [8] 28.4% | [10] 64% | [18] 23.8% | [12] 25.4% | [13] 19.1%
active: [1] 5.8% | [7] -47.9% | [9] -16.6% | [11] -12.3% | [14] 5.73% | [15] 8.29% | [16] 3%

COc1ccc(C(=O)c2cc(OC)c3c(c2)OCO3)cc1O
inactive: [17] 24.7% | [4] 37.7% | [6] 27.9% | [8] 12.2% | [10] 56.9% | [18] 54.5% | [12] 24.6% | [13] 17.1% | [15] 16.2%
active: [1] 9.89% | [5] 8.88% | [7] -41.7% | [9] 2.68% | [11] -22.5% | [14] 7.71% | [16] 4.48%

O=C1NN(C(=O)c2ccc(Cl)cc2)C(c2ccccc2)=N/C1=C\c1cn(-c2ccccc2)nc1-c1ccccc1
inactive: [1] 90% | [17] 117% | [3] 93.4% | [4] 96.8% | [5] 102% | [6] 95.1% | [7] 112% | [8] 94.8% | [9] 92.9% | [18] 101% | [11] 71.4% | [12] 101% | [13] 91.3% | [14] 82.4% | [15] 101% | [16] 98.6%

COc1cc(Nc2ncccc2C(=O)NCc2cn(Cc3cccc(Oc4ccccc4)c3)nn2)cc(OC)c1
active: [7] -2.42% | [9] 9.54% | [11] -15.3%
inactive: [1] 25.3% | [2] 53.9% | [3] 83.2% | [4] 70.6% | [5] 41.9% | [6] 58.5% | [8] 49.1% | [10] 50.3% | [18] 43.8% | [12] 31.4% | [14] 19.5% | [15] 55% | [16] 16.7%

COc1cc(/C=C/C(=O)c2cccc(-n3cc(-c4cc(OC)c(OC)c(OC)c4)[nH]c3=O)c2)cc(OC)c1OC
inactive: [3] 28.4% | [4] 23.2% | [5] 49.6% | [8] 62.4% | [9] 10.5% | [15] 23.1%
active: [1] -12.7% | [17] -46.4% | [7] -39% | [18] -2.07% | [11] 3.2% | [12] -47.2% | [13] -5.04% | [14] -78.3% | [16] -83.4%

C=C1CCC2C(C)(CO)C(O)CCC2(C)C1C/C=C1/C(=O)OCC1O/C=C/c1ccccc1 (centres undefined)
active: [12] 5.82%
inactive: [1] 27.6% | [2] 55.3% | [3] 93.5% | [4] 62.7% | [5] 125% | [6] 84.1% | [7] 75.7% | [8] 96.3% | [9] 73.9% | [10] 33.4% | [11] 75.8% | [13] 32.6% | [14] 58.5% | [15] 101% | [16] 74.8%

O=S(=O)(NCCCNc1nccc(-n2ccc3cccnc32)n1)c1cccc(C(F)(F)F)c1
inactive: [1] 103% | [2] 105% | [3] 101% | [4] 101% | [5] 112% | [6] 107% | [7] 112% | [8] 100% | [9] 101% | [10] 99.6% | [11] 108% | [12] 108% | [13] 103% | [14] 105% | [15] 119% | [16] 98%

Clc1cc(Cl)cc(-c2ccc(-c3ccc(/C=N/NC4=NCCN4)cc3)s2)c1
inactive: [3] 95.2% | [4] 81% | [6] 43.3% | [7] 14.2% | [8] 82.1% | [9] 45.6% | [10] 56.4% | [18] 94.3% | [11] 25.8% | [13] 16% | [15] 19.3%
active: [1] 8.3% | [17] 9.95% | [12] -59.7% | [14] -10.4% | [16] -2.85%

O=c1cc(Cc2ccc([N+](=O)[O-])cc2)[nH]c(=O)[nH]1
inactive: [1] 91.9% | [17] 91.6% | [3] 98.2% | [4] 108% | [5] 99.1% | [6] 117% | [7] 126% | [8] 100% | [9] 109% | [18] 98.3% | [11] 107% | [12] 103% | [13] 106% | [14] 103% | [15] 105% | [16] 106%

CC12CCC3C4(C)COC(c5ccco5)OC4CCC3(C)C1CC(C1=CCOC1=O)O2 (centres undefined)
inactive: [1] 95.7% | [2] 108% | [3] 99.8% | [4] 103% | [5] 121% | [6] 93.8% | [7] 105% | [8] 107% | [9] 98.5% | [10] 101% | [11] 103% | [12] 107% | [14] 104% | [15] 105% | [16] 103%

O=S(=O)(NCCCNc1nccc(-n2ccc3cccnc32)n1)c1ccc(Br)cc1
inactive: [1] 112% | [2] 103% | [3] 107% | [4] 99.3% | [5] 113% | [6] 108% | [7] 112% | [8] 103% | [9] 101% | [10] 95.6% | [11] 107% | [12] 110% | [13] 110% | [14] 105% | [15] 121% | [16] 98.3%

Cc1ccc(S(=O)(=O)NCCNc2cc(-c3cn(C(C)(C)C)nc3-c3cccc(O)c3)ccn2)cc1
inactive: [1] 51.7% | [2] 79% | [3] 80% | [4] 67.3% | [5] 91.4% | [6] 75.2% | [7] 81.7% | [8] 76.6% | [9] 67% | [10] 45.1% | [11] 78.1% | [12] 39.7% | [13] 41.6% | [14] 62.1% | [15] 43% | [16] 65.1%

Cn1cnc2c(N3CCN(C(=O)OCc4ccc5c(Cl)cc(Cl)c(O)c5n4)CC3)nc(Cl)nc21
inactive: [1] 74.1% | [2] 51.3% | [3] 90.5% | [4] 32.7% | [5] 97.6% | [6] 66% | [7] 66.8% | [8] 75.7% | [9] 35.3% | [10] 61% | [11] 67.5% | [12] 85.9% | [13] 73% | [14] 53.1% | [15] 94.1% | [16] 56.9%

C=C1CCC2C(C)(CO)C(O)CCC2(C)C1CC(NCc1ccccc1)C1=CCOC1=O (centres undefined)
inactive: [1] 99.8% | [2] 94% | [3] 94.3% | [4] 97.8% | [5] 105% | [6] 102% | [7] 105% | [8] 104% | [9] 95.9% | [10] 97.7% | [11] 106% | [12] 97.3% | [13] 89.8% | [14] 99.8% | [15] 108% | [16] 104%

O=C(NCCCNc1nccc(-n2ccc3cccnc32)n1)c1c(F)cccc1F
inactive: [1] 99.2% | [2] 107% | [3] 98.9% | [4] 94.9% | [5] 116% | [6] 97.6% | [7] 109% | [8] 103% | [9] 99.4% | [10] 97.1% | [11] 105% | [12] 107% | [13] 88.4% | [14] 101% | [15] 104% | [16] 106%

— PubChem BioAssay (NCI)
